Structures can show the parent of a compound that is named as a salt. Where two headings read alike, the source gives them in different places. About 95 (3%) of roughly 3,300 compounds showed an effect of 50% or more. Shown is part of a subset that was picked to be rich in strong results. Peptide text beside a SMILES is read from it.
Test system: HCoV-229E
Set-up: species or system Huh-7; HTS, protection from HCoV-229E induced cell death, luminescent cell viability (CellCounting-Lite 2.0), inhibition rate
Conditions: 24 h post infection, 1 h compound pre-incubation, 10 µM, inhibitor

| SMILES | 229E Inhibition rate | 229E Inhibition rate (229E Inhibition rate, 24 h) |
| --- | --- | --- |
| COc1cc(O[C@@H]2O[C@H](CO[C@@H]3O[C@H](CO)[C@@H](O)[C@H](O)[C@H]3O)[C@@H](O)[C@H](O)[C@H]2O)c2c(O)c3c(=O)cc(C)oc3cc2c1 [Rubrofusarin gentiobioside] | 20.7% | – |
| COc1cccc(CCC(=O)O)c1 [3-(3-Methoxyphenyl)propionic acid] | 21.4% | – |
| O=CC[C@H](O)[C@H](O)CO [Thyminose] | 3.9% | – |
| C=C[C@H]1[C@H](O[C@@H]2O[C@H](CO)[C@@H](O)[C@H](O)[C@H]2O)OC=C(C(=O)OC)[C@H]1CC(=O)O [Secoxyloganin] | 44.3% | – |
| CC(C)CCC[C@](C)(O)[C@H]1CC[C@H]2[C@@H]3CC=C4C[C@@H](O)CC[C@]4(C)[C@H]3CC[C@@]21C [20(S)-Hydroxycholesterol] | 57% | – |
| CC(C)CCC[C@@H](C)[C@H]1CC[C@H]2[C@@H]3CC=C4C[C@@H](O)CC[C@]4(C)[C@H]3CC[C@]12C [Cholesterol] | 13.1% | – |
| C[C@H](CCCC(C)(C)O)[C@H]1CC[C@H]2[C@@H]3CC=C4C[C@@H](O)CC[C@]4(C)[C@H]3CC[C@]12C [25-Hydroxycholesterol] | 3.1% | – |
| Nc1ncnc(N[C@@H]2O[C@H](CO)[C@@H](O)[C@H]2O)c1[N+](=O)[O-] [Clitocine] | 17.5% | – |
| CC(C)=CCc1c(O[C@@H]2O[C@H](CO)[C@@H](O)[C@H](O)[C@H]2O)cc(O)c2c(=O)c(O[C@@H]3O[C@@H](C)[C@H](O)[C@@H](O)[C@H]3O)c(-c3ccc(O)cc3)oc12 [Epimedoside A] | 15.1% | – |
| COc1cc2c(cc1OC)[C@@H](Cc1ccc(O)c(Oc3cc4c(cc3OC)CCN(C)[C@@H]4Cc3ccc(O)cc3)c1)N(C)CC2 [Liensinine (perchlorate)] | – | 8.8% |
| COc1cc2c(cc1OC)[C@@H](Cc1ccc(O)c(Oc3cc4c(cc3OC)CCN(C)[C@@H]4Cc3ccc(O)cc3)c1)N(C)CC2 [Liensinine (Diperchlorate)] | – | 57.2% |
| COc1cc2c(cc1OC)[C@@H](Cc1ccc(O)c(Oc3cc4c(cc3OC)CCN(C)[C@@H]4Cc3ccc(O)cc3)c1)N(C)CC2 [Liensinine] | – | 44.3% |
| CC[C@]1(O)C[C@@H]2CN(CCc3c([nH]c4ccccc34)[C@@](C(=O)OC)(c3cc4c(cc3OC)N(C)[C@H]3[C@@](O)(C(=O)OC)[C@H](OC(C)=O)[C@]5(CC)C=CCN6CC[C@]43[C@@H]65)C2)C1 [Vinblastine (sulfate)] | 30.6% | – |
| CCC1=C[C@@H]2CN3CCc4c([nH]c5ccccc45)[C@@](C(=O)OC)(C2)[C@@H]13 [Catharanthine] | 54.2% | – |
| CC[C@H]1C[C@@H]2CN3CCc4c([nH]c5ccccc45)[C@](C(=O)OC)(C2)[C@H]13 [Coronaridine] | 41.8% | – |
| C=C(C)[C@@H]1CC=C(CO)CC1 [(S)-(−)-Perillyl alcohol] | 9.9% | – |
| C[C@H]1CC[C@@H]2[C@@H](C)[C@H]3[C@H](C[C@H]4[C@@H]5CC=C6C[C@@H](O)CC[C@]6(C)[C@H]5CC[C@]34C)N2C1 [Solanidine] | 24.2% | – |
| C=C[C@H]1CN2CC[C@H]1C[C@H]2[C@H](O)c1ccnc2ccccc12 [Cinchonidine] | 13.4% | – |
| C=C[C@H]1CN2CC[C@H]1C[C@@H]2[C@@H](O)c1ccnc2ccc(OC)cc12 [Quinidine hydrochloride monohydrate] | – | 48.6% |
| C=C[C@H]1CN2CC[C@H]1C[C@@H]2[C@@H](O)c1ccnc2ccccc12 [Cinchonine] | 53.6% | – |
| CC1(C)CCC[C@](C)([C@H]2CC[C@]3(C)[C@@H]2[C@H](O)C[C@@H]2[C@@]4(C)CC[C@H](O)C(C)(C)[C@@H]4[C@@H](O)C[C@]23C)O1 [Panaxatriol] | 15.9% | – |
| CC(C)=CCCC(C)CCO (stereo not drawn) [Citronellol] | 12.8% | – |
| CC1(C)CC[C@]2(C(=O)O[C@@H]3O[C@H](CO)[C@@H](O)[C@H](O)[C@H]3O)CC[C@]3(C)C(=CC[C@@H]4[C@@]5(C)CC[C@H](O[C@@H]6O[C@H](C(=O)O)[C@@H](O)[C@H](O[C@@H]7OC[C@@H](O)[C@H](O)[C@H]7O)[C@H]6O)C(C)(C)[C@@H]5CC[C@]43C)[C@@H]2C1 [Momordin IIc] | 29.6% | – |
| CC(=O)[C@H]1CC[C@H]2[C@@H]3CC=C4C[C@@H](O)CC[C@]4(C)[C@H]3CC[C@]12C [Pregnenolone] | 40.7% | – |
| CC(=O)[C@H]1CC[C@H]2[C@@H]3CC=C4C[C@@H](OS(=O)(=O)O)CC[C@]4(C)[C@H]3CC[C@]12C [Pregnenolone monosulfate (sodium)] | 55.9% | – |
| CC(C)CCC[C@@H](C)[C@H]1CC[C@H]2[C@@H]3CC=C4C[C@@H](OS(=O)(=O)O)CC[C@]4(C)[C@H]3CC[C@]12C [Cholesteryl sulfate (sodium)] | 7.6% | – |
| CC1(C)C(=O)[C@]2(C)CC[C@H]1C2 [(-)-Fenchone] | 23.7% | – |
| C=C1C[C@@]23CC[C@H]4[C@@](C)(CCC[C@@]4(C)C(=O)O[C@@H]4O[C@H](CO)[C@@H](O)[C@H](O[C@@H]5O[C@H](CO)[C@@H](O)[C@H](O)[C@H]5O)[C@H]4O[C@@H]4O[C@H](CO)[C@@H](O)[C@H](O)[C@H]4O)[C@@H]2CC[C@]1(O[C@@H]1O[C@H](CO)[C@@H](O)[C@H](O[C@@H]2O[C@H](CO)[C@@H](O)[C@H](O)[C@H]2O)[C@H]1O[C@@H]1O[C@H](CO)[C@@H](O)[C@H](O)[C@H]1O)C3 [Rebaudioside M] | 19.5% | – |
| OC[C@H]1O[C@@](CO)(OC[C@@]2(O[C@H]3O[C@H](CO)[C@@H](O)[C@H](O)[C@H]3O)O[C@H](CO)[C@@H](O)[C@@H]2O)[C@@H](O)[C@@H]1O [1-Kestose] | 18.6% | – |
| CC[C@H](C)[C@@H]1NC(=O)[C@@H]2CCCN2C(=O)[C@@H]2CCCN2C(=O)[C@@H]2CCCN2C(=O)[C@H](CC(C)C)NC(=O)CNC(=O)CNC(=O)[C@H](Cc2ccccc2)NC1=O [Heterophyllin B] (cyclo(FGGLPPPI)) | 12.9% | – |

Source: publication PMC12431657, “Discovery and mechanistic insights of dibenzoylmethane as a broad spectrum inhibitor of coronavirus” (PLOS Pathogens, 2025)
